Sampled rows, rich in hits. Any-hit rate of the full collection: about 10%.
HPGD inh: qHTS Assay for Inhibitors of HPGD (15-Hydroxyprostaglandin Dehydrogenase); purified HPGD, NADH fluorescence kinetic, PGE2 substrate; Potency, µM, inactives show at the top dose activity change, negative = inhibition, most hits filed as inhibitors; 4.3% of 150,000 active; 15-hydroxyprostaglandin dehydrogenase [NAD(+)] (Homo sapiens), P15428; also: potency is read from the fitted curve at half-maximal effect
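NADH formation kinetics: reaction with 30 uM PGE2 and 1 mM NAD+ (final), 20 nM enzyme, Tris-HCl pH 8 with Tween 20, after 15 min compound preincubation at room temperature. Fluorescence change, last versus first of five reads.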
Lamin A splicing: qHTS Assay for Modulators of Lamin A Splicing | HeLa LMNA splicing GFP/RFP minigene ratio, 48 h | Potency, µM (highest dose often 46.1 µM), inactives show at the highest dose ratio change, negative = inhibition, actives largely listed as inhibitors | 0.01% of 200,000 active | AID 1487, 2009; active = well fitted inhibition curve with a large enough effect in the signal ratio, with a control signal flat, not every such curve was filed as active; inconclusive = small, poorly fitted or top-dose-only effect, or effect the other way, or a change in a side signal; the % refers to the signal ratio; also: potency is read from the fitted curve at half-maximal effect
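S3 HeLa stable clones carrying a lamin A-EGFP splicing minigene plus DsRed2 were seeded at 600 cells/well in Opti-MEM with 2% FBS, pin-dosed and incubated 48 h at 37°C. Acumen cytometry (488 nm) gave the GFP/RFP total-intensity ratio.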
12-hLO inh: qHTS Assay for Inhibitors of 12-hLO (12-human lipoxygenase). Polyunsaturated fatty acid lipoxygenase ALOX12 (Homo sapiens), P18054. purified 12-hLO, xylenol orange hydroperoxide absorbance. Potency, µM (top dose mostly 57.1 µM), for inactives: at the highest dose activity change, negative = inhibition, usual class: inhibitors. 0.12% of 150,000 active. AID 1452, 2008; active = well fitted inhibition curve with a large enough effect; inconclusive = small, poorly fitted or top-dose-only effect; also: potency is read from the fitted curve at half-maximal effect; nearly all actives have a fitted effect of over 55% in size
Target sequence (P18054 whole entry, looked up): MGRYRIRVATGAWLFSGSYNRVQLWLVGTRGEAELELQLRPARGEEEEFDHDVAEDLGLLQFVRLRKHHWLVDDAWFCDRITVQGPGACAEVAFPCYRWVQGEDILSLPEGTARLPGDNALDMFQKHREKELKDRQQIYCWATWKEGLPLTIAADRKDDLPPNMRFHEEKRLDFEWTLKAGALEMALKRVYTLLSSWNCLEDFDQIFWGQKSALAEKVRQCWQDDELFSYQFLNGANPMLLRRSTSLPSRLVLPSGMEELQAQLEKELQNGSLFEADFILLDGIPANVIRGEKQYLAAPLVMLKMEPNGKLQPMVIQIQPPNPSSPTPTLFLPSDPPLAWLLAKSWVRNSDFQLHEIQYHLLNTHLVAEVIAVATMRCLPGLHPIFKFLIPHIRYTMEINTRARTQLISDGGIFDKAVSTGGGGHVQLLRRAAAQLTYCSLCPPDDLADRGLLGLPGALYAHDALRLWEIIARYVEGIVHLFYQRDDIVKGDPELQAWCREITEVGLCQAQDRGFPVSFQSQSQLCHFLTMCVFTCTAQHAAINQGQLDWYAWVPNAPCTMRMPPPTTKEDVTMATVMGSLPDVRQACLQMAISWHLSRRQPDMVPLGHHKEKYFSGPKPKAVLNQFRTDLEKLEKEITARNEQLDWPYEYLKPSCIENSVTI
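Xylenol orange chromogenic assay: hydroperoxide from 12hLO oxidises Fe(II), giving red-shifted Fe(III)-XO absorbance. Conditions: 150 nM enzyme, 40 uM arachidonic acid, 25 mM Hepes pH 7.0, 0.01% Triton X-100, 30 min, room temperature.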
ALDH1A1 block: qHTS Assay for Inhibitors of Aldehyde Dehydrogenase 1 (ALDH1A1) | Aldehyde dehydrogenase 1A1 (Homo sapiens), P00352 | Purified ALDH1A1, NADH fluorescence, propionaldehyde substrate | Potency, µM (top dose mostly 75.3 µM), for inactives: at the highest dose activity, negative = inhibition, hits mostly inhibitors | 7.3% of 220,000 active | AID 1030, 2008;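 also: potency is read from the fitted curve at half-maximal effect; plate controls were no enzyme wells and a reference inhibitor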
PNC inhibitor: High Content Assay for Compounds that inhibit the Assembly of the Perinucleolar Compartment; 3.1% of 140,000 active; activity change (PNC), negative = inhibition, % at 10 µM; PC3M PTB-GFP, PNC prevalence imaging, 16 h; hits give low values; AID 2417, 2010;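 active = readout at or below -70, meaning at least 70% loss of cells showing the perinucleolar compartment, a nuclear body marking cancer cells; inconclusive = readout between -30 and a set limit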;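 also: plate controls were DMSO wells for no effect and camptothecin positive control wells for full effect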
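PC3M cells stably expressing PTB-GFP, 750–1000 cells/well, treated 16 h at 37 °C with compound (23 nl of library stock), in duplicate. After paraformaldehyde fixation and Hoechst stain, imaged at 20x; PNC prevalence scored by image analysis.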
Active calls of the source: *; ? = inconclusive; · = no result given; [ ] = another dose, or the depositor's remark. Unless noted, calls follow the shape of the dose curve; as a rule, active = well fitted inhibition curve with a large enough effect (not every such curve was filed as active); inconclusive = small, poorly fitted or top-dose-only effect, or another doubt; inactive = no such curve, though single readings can be large or run the other way. Unless noted, % is scaled to controls: 0 for no effect and ±100 for the full control effect.

SMILES	HPGD inh	Lamin A splicing	12-hLO inh	ALDH1A1 block	PNC inhibitor
COc1cc(NC(=S)Nc2cccnc2)cc(OC)c1	28.2µM*	-2.1%	-21.5%	31.6µM*	?
Cc1cccc(-n2nnnc2SCC(=O)c2cc(C)n(CC3CCCO3)c2C)c1 (centres undefined)	-9.8%	?	0.2%	7.94µM*	64.4
Cn1c(=O)[nH]c(=O)c2c1nc(CN1CCN(c3ccc(F)cc3)CC1)n2CCCc1ccccc1	-8.5%	11.6%	8.1%	3.1%	130.6
N#Cc1c(-c2ccc(F)cc2)cc(-c2ccccc2)nc1SCC(=O)NCC(=O)O	·	·	·	8.91µM*	·
Cc1cc(NS(=O)(=O)c2ccc(NC(=O)CN3C(=O)c4ccccc4C3=O)cc2)nc(C)n1	-7.3%	6.2%	1.3%	9.4%	1.4
COc1ccc(-c2nnc(SCC(=O)c3ccc(C)o3)o2)cc1	?	?	1.9%	-2.7%	-118.9*
N#Cc1c(/N=C/c2cccs2)sc2c1CCC2	20µM*	2.9%	-7.3%	?	35.5
O=C(c1cc(F)c(F)cc1Cl)N1CCCCC1	5.62µM*	0.3%	3.0%	-1.3%	46.0
COc1ccc(C2C(=O)N(C3CCCCCC3)CC(=O)N2CCC2=CCCCC2)cc1 (centres undefined)	·	-23.0%[46 µM]	·	·	·
Cc1cccc(NC(=O)c2ccc(-c3ccccc3[N+](=O)[O-])o2)c1	·	·	·	2.24µM*	·
Cc1ccc(C(=O)CCC2CCCCC2=O)cc1 (centres undefined)	-29.2%	13.7%	2.9%	-8.8%	?
O=C1C[C@H]2C(=O)[C@@H]1[C@@H](C(=O)O)[C@H]2C(=O)O	-6.2%	·	1.9%[11.4 µM]	7.8%[13.5 µM]	·
N[C@@H](C(=O)O)[C@@H](CC(=O)O)c1ccc(Cl)cc1	·	·	·	4.6%	·
CCOc1ccc(-n2nnc3c(=O)n(C/C=C/c4ccccc4)cnc32)cc1	-18.7%	-2.7%	4.8%	1.4%	-88.8*
CSCC(=O)N1CCCC(CNC(=O)c2ccc(-c3ccccc3)cc2)C1 (centres undefined)	·	·	·	3.98µM*	·
CC[n+]1c(C)cc(C)n1-c1ccccc1	·	17.8%[9.22 µM]	·	5.8%	·
CCCNC(=O)N1CCCN(S(=O)(=O)c2ccc3c(ccn3CC)c2)CC1	·	8.6%[46 µM]	·	·	·
CC(OC(=O)c1cccs1)C(=O)NCc1ccc2c(c1)OCO2 (centres undefined)	28.2µM*	6.5%	0.8%	3.6%	-8.9
CCc1ccc(C(=O)CSC2=C(C#N)C(c3ccco3)C(C(C)=O)=C(C)N2)cc1 (centres undefined)	?	3.3%	-21.8%	?	33.7
Cc1ccc2[nH]c3c(c2c1)CN(C(=O)CN1c2ccc(F)cc2CCC1C)CC3 (centres undefined)	?	-4.5%	-11.0%	?	11.5
O=c1c(-c2ccc(F)cc2)nc2cnc(Nc3ccccc3)nc2n1C1CC1	-7.2%	·	-1.8%	4.6%	·
O=S(=O)(c1ccccc1)N1CCC[C@@]2(CCN(Cc3ccccc3)C2)C1	-6.5%	·	3.0%	-14.6%	·
Cc1ccc(CN2CCCn3nc(C(=O)NCCC(C)C)cc3C2=O)cc1	·	9.3%[46 µM]	·	·	·
COc1ccc(CC(=O)OCC(=O)Nc2ccc(N3CCOCC3)cc2)cc1	·	·	·	25.1µM*	·
CC1CN(Cc2nc3c(c(=O)n(C)c(=O)n3C)n2Cc2ccccc2)CC(C)O1 (centres undefined)	0.2%	10.4%	4.0%	-5.4%	-17.5
CCOC(=O)c1c(/N=C/C2=C(O)CC(C)(C)CC2=O)sc(C)c1C	-5.0%	11.2%	0.7%	7.08µM*	-6.1
CN(C)c1ccc(/C=C/C(O)=C2/C(=O)N(C)C3(C)CC2c2ccccc2O3)cc1 (centres undefined)	-18.2%	-20.9%	6.4%	20µM*	-28.7
